High-throughput results from PubChem.
Hits are enriched below; roughly 3.6% of the tested compounds scored in any of these assays.
Pf apPOL inh: Pf-apPOL DNA polymerase inhibition; Recombinant Pf-apPOL, molecular beacon fluorescence, 1.5 h; inhibition, % at 10 µM; 210,000 compounds, 0.25% hits
mHTT-CaM PPI inh: inhibitors of human mutant huntingtin-calmodulin interaction. P42858. AlphaScreen His-mHTT/GST-CaM binding, luminescence. inhibition, % at 15 µM. 190,000 compounds, 3.6% hits. AID 1671202;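 further: 0% = both proteins with DMSO and 100% = one protein alone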
Starred values were filed as active, the others as inactive; x = no result given. No stated cut-off is given here; in the data, active means inhibition above about 50%; inactive means the rest.

SMILES | Pf apPOL inh | mHTT-CaM PPI inh
CN(C)CCNC(=O)NCC12CC3CC(C1)CC(c1ccccc1)(C3)C2 | 2.0 | 78.7*
CCCCC(=O)NC(c1ccco1)c1cc(Cl)c2cccnc2c1O (centres undefined) | -0.8 | 66.0*
O=C(CSc1ccccn1)Nc1ccc(OC(F)(F)Cl)cc1 | 17.7 | -42.0
CCNC(=O)c1nc(N(C)C)c2c(C)scc2n1 | 0.2 | 20.3
Cc1ccc(CC(=O)N2CCCC2c2nc(-c3cccc(Cl)c3)no2)cc1 (centres undefined) | -4.0 | 60.6*
CCCCOc1ccc(C(=O)Nc2ccc(NC(=O)CCC)cc2)cc1 | 98.6* | -0.5
CC(C)c1[nH]nc2c1C(c1cc3c(cc1[N+](=O)[O-])OCO3)C(C#N)=C(N)O2 (centres undefined) | 4.7 | 34.0
COc1cc(C(=O)Nc2nc(-c3ccc(Cl)cc3)cs2)cc(OC)c1OC | -1.0 | 3.6
Cc1ccc(CNC(=O)c2cc(-c3ccc(Br)s3)nc3ccccc23)o1 | -6.0 | 96.0*
Clc1cccc(-c2cc3ccccn3c2)c1 | 4.7 | 63.1*
Cc1cc(C)cc(N=C2NC(=O)/C(=C/c3ccccc3)S2)c1 | 0.8 | 7.0
O=C(NC1CCCCCC1)c1cnn2c(-c3ccccc3)ccnc12 | -3.5 | -11.7
O=C(NCCn1ccc2ccccc21)C1(c2ccc(Cl)cc2)CCCC1 | 8.4 | 83.0*
NC(N)=NC(N)=Nc1ccc(Oc2ccccc2)cc1 | 15.7 | 4.4
CC1(C)Nc2ccccc2-c2c1ssc2=S | x | 40.1
Cc1ccnc(N2CCCC(C(=O)NCCN3CCN(c4ccccc4F)CC3)C2)n1 (centres undefined) | 2.9 | -4.3
C=CC[n+]1c2cc(Cl)c(Cl)cc2c(C)n1C | 2.2 | -5.0
O=[N+]([O-])c1cc2c(cc1C=Nc1ccc(Nc3ccccc3)cc1)OCO2 | -1.3 | 85.0*
Cc1nc(C(F)(F)F)ccc1C(=O)N1CCN(Cc2c(F)cccc2Cl)CC1 | -7.1 | x
CN(C)c1ccc(NC(=O)Nc2cn(C)c3ccccc23)cc1 | 1.5 | 55.6*
O=C(C1CCCO1)N1CCc2c(nc(-c3ccc(F)cc3)[nH]c2=O)C1 (centres undefined) | 7.1 | -3.7
Cc1cccc(Oc2cc(NC(=O)Cn3cnc([N+](=O)[O-])n3)cc([N+](=O)[O-])c2)c1 | 4.0 | 57.0*
O=C1CSC(=O)N1CC(O)COc1ccc(OCC(O)CN2C(=O)CSC2=O)cc1 (centres undefined) | 69.6* | 1.0
COc1cccc(C2=NC(C)(CC(C)C)NC(c3ccccc3O)C2)c1 (centres undefined) | -1.0 | 98.0*
COCCNC(=O)c1cc2c(n1C)CCN(Cc1cccc(OC)c1)C2 | -1.2 | 20.6
SMILES | Pf apPOL inh | mHTT-CaM PPI inh
c1cnc2c(c1)ccc1cccnc12 | 4.6 | x
CN(C)C(=O)c1cccc2c1NC(c1ccc(Br)cc1)C1CC=CC21 (centres undefined) | -37.9 | 64.2*
COc1ccccc1CN1CCc2nc(N3CCN(c4ccccc4)CC3)ncc2C1 | 1.5 | 24.0
C[C@H]1[C@H](c2ccccc2)Oc2ccc(Cl)cc2S(=O)(=O)N1CC1CCCN1C(=O)OC(C)(C)C (some centres undefined) | 1.3 | 9.7
CCCNC(=O)c1ccc2c(=O)n3c(nc2c1)CCCC3 | -4.1 | 3.2
CC(=O)NC(=O)c1cc2ccccc2oc1=Nc1ccc(Cl)cc1Cl | -2.6 | 4.0
COc1ccc(C2/C=C\CN(C(=O)C3CCCCC3)[C@@H](C)C(=O)N2Cc2ccc(F)cc2)cc1 (some centres undefined) | -2.7 | 32.6
Cc1ccc(Nc2c3c4c(cccc4n(C)c2=O)C(=O)c2ccccc2-3)cc1 | -2.5 | 36.0
COc1ccc(OC)c(NC(=O)c2c(NCc3ccncc3)sc3c2CCCC3)c1 | -16.9 | 70.0*
C=C(C)COc1ccc2c(=O)c(Oc3ccccc3OCC)c(C)oc2c1 | -7.9 | -14.2
COCC(=O)N1CCc2cn(CC(C)C)c3cccc(c23)C1 | -7.4 | 75.6*
COc1ccc(CNc2ccc(F)c(Cl)c2)c(OC)c1 | -0.3 | 31.3
CC(=O)c1ccc(S(=O)(=O)N2CCC(c3noc(-c4ccc(Cl)cc4)n3)CC2)cc1 | -6.2 | -7.9
COc1ccc(C2/C=C\CC(OCc3ccccc3)CC(=O)N2Cc2cccc(F)c2)cc1 (centres undefined) | -7.1 | 99.5*
COc1ccc(Cc2nc3c4cnn(-c5ccccc5)c4ncn3n2)cc1OC | -21.0 | 5.0
COc1ccc(C=Nc2ccc(C(N)=O)cc2)cc1O | -1.3 | -4.0
NNC(=O)c1cc(C(=O)NN)cc(S(=O)(=O)O)c1 | 21.6 | -3.7
COc1ccc(C(=O)N2CCc3cn(C)c4cccc(c34)C2)c(OC)c1 | -2.3 | 47.5
CCCCC[C@H](C)N1C[C@H](COCc2ccccc2)Oc2cc(N3CC[C@H](N(C)C)C3)ccc2S1(=O)=O | -37.0 | -13.6
O=C1CC(c2ccccc2F)c2c(n[nH]c2-c2ccccc2)N1 (centres undefined) | 3.7 | 7.2
Cc1nc(-c2ccccc2F)sc1C(=O)NC1CC1 | -5.9 | 1.4
O=C(C=Cc1ccco1)c1ccc(O)cc1 | 2.3 | 6.4
O=C(CN1C(=O)c2ccccc2S1(=O)=O)N1CCCCC1 | -2.0 | 0.9
CCCCN(C)S(=O)(=O)c1ccc(C(=O)Nc2nc(-c3ccccn3)cs2)cc1 | 1.7 | 86.0*
COc1cc(C(CCN2CCOCC2)c2c(OC)cc(OC)c3c(C)cc(=O)oc23)cc(OC)c1OC (centres undefined) | -11.8 | 28.2
SMILES | Pf apPOL inh | mHTT-CaM PPI inh
CCOc1ccc(NC(=O)c2c(NC(=O)CNCC3CCCO3)sc3c2CCC3)cc1 (centres undefined) | -3.9 | 34.6
Cc1ccc(-n2cc(C(=O)N(C)Cc3ccccc3)nn2)cc1 | -3.0 | -5.9
Cc1ccc(CN2CCc3nc(N4CCC(C)CC4)ncc3C2)cc1 | -1.7 | 48.9
CC(=O)c1ccc(S(=O)(=O)N2CCCC(C)(C(=O)NCc3ccc(F)cc3)C2)cc1 (centres undefined) | 1.7 | 6.3
Cc1ccccc1CC(=O)N1CCCN(c2cc(-c3ccccc3)[nH]n2)CC1 | -7.6 | 60.9*
COc1ccccc1Nc1nc(-c2ccccn2)cs1 | -7.3 | 97.0*
CC(=O)C1=C(C)NC(SCC(=O)c2cccc([N+](=O)[O-])c2)=C(C#N)C1c1ccc(Cl)cc1 (centres undefined) | 3.6 | 55.5*
CC(C)CC(=O)N1CCCC(c2ccnc(Nc3ccccc3)n2)C1 (centres undefined) | -2.0 | 70.8*
O=C(NC1CCCCCC1)C1CC(=O)N(CCc2c[nH]c3ccc(F)cc23)C1 (centres undefined) | -4.2 | 0.0
COc1ccc(C2C(C(=O)Nc3ccc(Cl)cc3)=C(C)Nc3ncnn32)cc1Br (centres undefined) | 1.7 | 40.0
CCOc1ccc(N2COc3ccc(Cl)cc3C2)cc1 | -7.3 | 81.0*
CC(C)c1ccc(S(=O)(=O)N=C2C=CC(=O)c3ccccc32)cc1 | 11.0 | 67.0*
CCN1C(=O)/C(=C2\C=Cc3ccccc3N2CC)SC1=Nc1ccc(N2CCOCC2)cc1 | -2.9 | 0.0
Cc1ccc(N2CCN(c3ccc(N4C(=O)COCC4=O)cc3[N+](=O)[O-])CC2C)cc1 (centres undefined) | -13.9 | 11.0
COc1ccc(C2CC(c3cccc(C)c3)=NN2C(=O)CN2CCCCC2)cc1 (centres undefined) | -2.3 | 41.4
CC(C)c1ccc(/C=C2\C(=O)Nc3ccc(Cl)cc32)cc1 | 3.2 | 21.0
COc1ccccc1CN1CCc2nc(Nc3ccc4c(c3)OCCO4)ncc2C1 | -2.9 | 32.9
CC(C)C(C(=O)O)N1C(=O)C(=Cc2ccccc2)SC1=S (centres undefined) | -17.2 | 3.1
Nc1cc(=O)[nH]c(SCCN2CCN(c3ccc(C(F)(F)F)cc3[N+](=O)[O-])CC2)n1 | -1.2 | 34.0
COc1ccc(C2C3=C(CCCC3=O)Nc3nc(-c4ccc(N(C)C)cc4)nn32)cc1OC (centres undefined) | 1.6 | 80.3*
Cc1cc([N+](=O)[O-])nn1C(=O)c1ccc([N+](=O)[O-])cc1Cl | -5.2 | 1.0
